In PubChem BioAssay (NCATS):
Several values for one entry are separate records, joined by “and”; a condition that tells them apart may be missing. Identical values can stand only once. Records with an inconclusive call do not appear. Activity calls are given as the source filed them. Unless noted, calls come from the whole dose curve.

Tests used:
[1] = target: Estrogen receptor (Homo sapiens) (UniProt P03372); test: qHTS assay for small molecule agonists of estrogen receptor alpha signaling (AID 588514);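 note: 0% = vehicle only and 100% = reference agonist; nearly all actives have a fitted effect of over 70% in size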
How it was run: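 Cells were plated at 5000/well, incubated 4 hrs at 37 C, dosed with compound titration series, incubated 18 hrs at 37 C, loaded with CCF4 dye for 2 hrs at RT, then fluorescence was read.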

[2] = target: Vitamin D3 receptor (Homo sapiens) (UniProt P11473); test: qHTS assay for small molecule antagonists of vitamin D receptor signaling (AID 588541);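 note: receptor activated by calcitriol during compound treatment; series mostly up to about 77 µM; % is set by controls: 0 for no effect and ±100 for the full control effect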
How it was run: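 VDR-UAS-bla HEK293T cells (2000/well, 2% charcoal-stripped FBS) were treated with titrated compounds plus 1-alpha,25-dihydroxyvitamin D3 (50 nM or 3 nM final) for 16 h at 37 C. CCF4 beta-lactamase fluorescence was read; Hill fits gave IC50.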

[3] = target: Vitamin D3 receptor (Homo sapiens) (UniProt P11473); test: qHTS assay for small molecule agonists of vitamin D receptor signaling (AID 588543);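 note: 0% = DMSO basal and 100% = reference agonist control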
How it was run: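 β-lactamase reporter, VDR-UAS-bla HEK293T, agonist mode. Cells plated 5 h at 37 °C, compound titration 16 h at 37 °C, CCF4 dye 2 h RT, ratio 460/530 nm. Hill fit → EC50, efficacy vs 50 nM 1α,25-(OH)2D3.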

[4] = target: Retinoic acid receptor RXR-alpha (Homo sapiens) (UniProt P19793); test: qHTS assay for small molecule antagonists of retinoid X receptor alpha signaling (AID 588546; active = well fitted inhibition curve with a large enough effect in the signal ratio, with a control signal flat, not every such curve was filed as active; the % refers to the signal ratio;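 note: cells stimulated with 9-cis-retinoic acid as agonist; % is set by controls: 0 for no effect and ±100 for the full control effect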); settings: HEK293T RXRa-UAS-bla, beta-lactamase ratio, antagonist mode
How it was run: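 Beta-lactamase reporter inhibition, read as CCF4 fluorescence ratio (ex 405, em 460/530 nm) after 2 h at RT. HEK293T UAS-bla cells, 2500/well, were stimulated with 9-cis-RA at 500 or 100 nM final alongside test compound for 18 h at 37 C.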

[5] = target: Thyroid hormone receptor beta (Homo sapiens) (UniProt P10828); test: qHTS assay for small molecule antagonists of thyroid hormone receptor beta signaling (AID 588547; active = well fitted inhibition curve with a large enough effect in the signal ratio, with a control signal flat, not every such curve was filed as active; the % refers to the signal ratio;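 note: cells stimulated with 0.4 nM T3 agonist during compound exposure; series mostly up to about 77 µM; % is set by controls: 0 for no effect and ±100 for the full control effect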); settings: TR-UAS-bla HEK293, beta-lactamase ratio, antagonist mode, 18 h
How it was run: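 TR-UAS-bla GripTite HEK293 cells in 2% charcoal/dextran FBS medium were preincubated 4 h at 37 C, given compound (0.59 nM to 92 uM) plus 0.4 nM T3 (final) for 18 h, then CCF4 for 2 h at RT; Hill fit gave IC50.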

[6] = qHTS assay for environmental chemicals that activate the Aryl hydrocarbon Receptor (AhR) signaling pathway (AID 651777; active = well fitted curve in the direction sought with a large enough effect; an effect the other way counts as inactive or inconclusive; note: % of control where 0% means no effect; nearly all actives have a fitted effect of over 15% in size); settings: 1A2-DRE human hepatoma cells, luciferase, 24 h; activation: stronger effect = higher value
How it was run: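 Reporter gene assay: hepatoma cells with DRE/CYP1A2-luciferase, 24 hr compound incubation at 37 C, 5% CO2, luminescence after One-Glo (30 min, RT).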

[7] = qHTS assay for small molecule agonists of the antioxidant response element (ARE) signaling pathway measured by Nrf2-dependant transcriptional activity - cell viability counter screen (AID 720653; active = well fitted curve in the direction sought with a large enough effect in the repeat runs; an effect the other way counts as inactive or inconclusive; note: % is set by controls: 0 for no effect and ±100 for the full control effect); settings: ARE-bla HepG2 viability, CellTiter-Glo ATP luminescence, 16 h; max response: stronger effect = lower value
How it was run: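 ARE-bla HepG2 cells (2,000/well) rested 5 hrs at 37C/5% CO2, then exposed to compounds in DMSO for 16 hrs. Viability was read in the same wells as intracellular ATP by luminescence, 30 min at room temperature after reagent addition.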

[8] = target: DNA dC->dU-editing enzyme APOBEC-3G (Homo sapiens) (UniProt Q9HC16); test: qHTS for inhibitors of Vif-A3G interactions: Validation (AID 588379; active = well fitted curve in the direction sought with a large enough effect; an effect the other way counts as inactive or inconclusive; note: 0% is about no effect)
How it was run: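 HeLa cells stably expressing Vif and A3G-eYFP, 700 cells/well, incubated overnight at 37 deg C, then exposed to compound overnight at 37 deg C. Inhibition of Vif-mediated degradation read as increased yellow fluorescence (Ex 488/Em 500-530) by laser-scanning cytometry.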

Sequence of Retinoic acid receptor RXR-alpha (Homo sapiens) (P19793 whole entry, looked up): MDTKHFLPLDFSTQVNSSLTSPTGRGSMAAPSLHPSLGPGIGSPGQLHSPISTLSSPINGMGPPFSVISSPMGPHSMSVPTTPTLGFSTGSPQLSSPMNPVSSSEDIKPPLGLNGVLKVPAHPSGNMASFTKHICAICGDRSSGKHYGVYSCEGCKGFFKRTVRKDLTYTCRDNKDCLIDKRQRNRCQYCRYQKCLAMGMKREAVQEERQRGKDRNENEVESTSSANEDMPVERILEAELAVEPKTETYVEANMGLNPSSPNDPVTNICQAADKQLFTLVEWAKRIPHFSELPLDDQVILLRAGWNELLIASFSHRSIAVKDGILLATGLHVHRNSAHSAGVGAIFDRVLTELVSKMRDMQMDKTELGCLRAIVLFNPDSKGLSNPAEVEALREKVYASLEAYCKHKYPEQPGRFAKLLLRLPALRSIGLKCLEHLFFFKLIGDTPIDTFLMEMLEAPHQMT
Sequence of Thyroid hormone receptor beta (Homo sapiens) (P10828 whole entry, looked up): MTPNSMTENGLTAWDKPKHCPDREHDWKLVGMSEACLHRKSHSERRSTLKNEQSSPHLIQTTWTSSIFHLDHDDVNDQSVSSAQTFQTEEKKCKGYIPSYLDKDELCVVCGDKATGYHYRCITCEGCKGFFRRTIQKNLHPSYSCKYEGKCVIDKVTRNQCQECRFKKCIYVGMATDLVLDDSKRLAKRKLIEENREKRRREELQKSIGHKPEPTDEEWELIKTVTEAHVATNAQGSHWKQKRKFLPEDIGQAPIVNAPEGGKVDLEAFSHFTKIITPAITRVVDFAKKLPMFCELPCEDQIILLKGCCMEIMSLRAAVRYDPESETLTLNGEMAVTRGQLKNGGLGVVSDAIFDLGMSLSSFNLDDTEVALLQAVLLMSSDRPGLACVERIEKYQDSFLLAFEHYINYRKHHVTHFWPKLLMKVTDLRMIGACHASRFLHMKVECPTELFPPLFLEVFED
Sequence of DNA dC->dU-editing enzyme APOBEC-3G (Homo sapiens) (Q9HC16 whole entry, looked up): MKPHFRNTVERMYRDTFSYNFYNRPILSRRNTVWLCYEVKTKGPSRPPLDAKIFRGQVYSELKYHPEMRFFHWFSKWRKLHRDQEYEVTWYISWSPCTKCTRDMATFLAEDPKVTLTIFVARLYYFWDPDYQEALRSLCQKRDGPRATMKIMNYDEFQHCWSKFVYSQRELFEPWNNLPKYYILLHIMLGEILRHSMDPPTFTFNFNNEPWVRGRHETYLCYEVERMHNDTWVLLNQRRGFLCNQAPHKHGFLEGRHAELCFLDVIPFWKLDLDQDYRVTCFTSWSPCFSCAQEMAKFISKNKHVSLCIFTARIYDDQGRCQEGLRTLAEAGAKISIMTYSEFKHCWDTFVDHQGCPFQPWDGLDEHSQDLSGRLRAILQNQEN
Sequence of Estrogen receptor (Homo sapiens) (P03372 whole entry, looked up): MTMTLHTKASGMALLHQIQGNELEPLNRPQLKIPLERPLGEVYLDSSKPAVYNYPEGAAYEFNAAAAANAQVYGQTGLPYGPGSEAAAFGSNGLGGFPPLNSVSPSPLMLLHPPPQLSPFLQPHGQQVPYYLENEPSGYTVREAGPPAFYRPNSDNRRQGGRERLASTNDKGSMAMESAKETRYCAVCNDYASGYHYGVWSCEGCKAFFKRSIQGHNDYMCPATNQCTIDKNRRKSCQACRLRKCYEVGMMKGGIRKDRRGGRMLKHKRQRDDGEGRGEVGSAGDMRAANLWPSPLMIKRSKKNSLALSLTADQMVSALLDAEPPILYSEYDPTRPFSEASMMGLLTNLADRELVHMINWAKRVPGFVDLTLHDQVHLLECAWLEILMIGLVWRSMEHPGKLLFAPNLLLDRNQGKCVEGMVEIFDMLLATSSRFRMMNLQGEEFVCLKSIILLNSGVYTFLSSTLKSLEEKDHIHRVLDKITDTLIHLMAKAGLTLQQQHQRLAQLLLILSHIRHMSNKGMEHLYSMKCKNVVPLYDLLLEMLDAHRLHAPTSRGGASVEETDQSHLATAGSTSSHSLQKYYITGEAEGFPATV
Sequence of Vitamin D3 receptor (Homo sapiens) (P11473 whole entry, looked up): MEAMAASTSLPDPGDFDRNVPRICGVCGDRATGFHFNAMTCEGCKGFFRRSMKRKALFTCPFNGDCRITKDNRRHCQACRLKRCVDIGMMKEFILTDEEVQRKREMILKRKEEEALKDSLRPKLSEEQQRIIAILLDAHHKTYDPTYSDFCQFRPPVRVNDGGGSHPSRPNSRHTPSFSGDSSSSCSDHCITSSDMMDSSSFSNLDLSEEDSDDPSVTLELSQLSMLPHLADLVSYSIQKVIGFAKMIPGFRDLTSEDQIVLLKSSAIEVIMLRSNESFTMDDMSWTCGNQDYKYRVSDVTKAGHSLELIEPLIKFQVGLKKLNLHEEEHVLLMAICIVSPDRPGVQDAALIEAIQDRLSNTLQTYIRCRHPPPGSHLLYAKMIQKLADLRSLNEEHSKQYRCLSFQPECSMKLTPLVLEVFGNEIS

O=S1OC[C@@H]2[C@H](CO1)[C@@]1(Cl)C(Cl)=C(Cl)[C@]2(Cl)C1(Cl)Cl (stereo partly drawn)
inactive: Potency [1] | Potency [2] | outcome [3] | max response [4] -70.2% and -50.2% | activity change % (negative = inhibition) [5] 3.09% | activation [6] 0.042% and 0.216% | max response [7] -3.19% and 3.58%

O=c1cccc2n1CC1CC2CN2CCCC[C@H]12 (stereo partly drawn)
inactive: outcome [8]

CN(C)C1C(=O)C(C(N)=O)=C(O)[C@@]2(O)C(=O)C3=C(O)c4c(O)cccc4[C@@](C)(O)C3C[C@@H]12 (stereo partly drawn)
inactive: outcome [8]

FC(F)(F)c1ccc(OCCCOc2c(Cl)cc(OCC=C(Cl)Cl)cc2Cl)nc1
inactive: Potency [1] | Potency [2] | outcome [3] | max response [4] 3.21% | activity change % (negative = inhibition) [5] 2.93% | activation [6] -0.256% | max response [7] -24.7%

CCOP(=S)(OCC)SCC(=O)NC(C)C
inactive: Potency [1] | Potency [2] | outcome [3] | max response [4] -1.4% | activation [6] 0.496% | max response [7] 2%

O=CN1CC2CC(C1)c1cccc(=O)n1C2 (stereo not drawn)
inactive: outcome [8]

CCOC1Oc2ccc(OS(C)(=O)=O)cc2C1(C)C (stereo not drawn)
inactive: Potency [1] | Potency [2] | outcome [3] | max response [4] -7.44% | activation [6] 1.08% | max response [7] -22.7%

CN(C)C1C(=O)C(C(N)=O)=C(O)[C@@]2(O)C(=O)C3=C(O)c4c(O)cccc4[C@@](C)(O)C3[C@H](O)C12 (stereo partly drawn)
inactive: outcome [8]

CCOP(=O)(OCC)SCSCC
inactive: Potency [1] | Potency [2] | outcome [3] | max response [4] -5.71% | activity change % (negative = inhibition) [5] 4.37% | activation [6] 0.0868% | max response [7] 2.19%

COc1cc2c(cc1OC)-c1c(O)c(OC)cc3c1[C@H](C2)N(C)CC3
inactive: outcome [8]

COCc1cnc(C2=NC(C)(C(C)C)C(=O)N2)c(C(=O)O)c1 (stereo not drawn)
inactive: Potency [1] | Potency [2] | outcome [3] | max response [4] 6.51% | activity change % (negative = inhibition) [5] -1.58% | activation [6] 1.65% | max response [7] 4.02%

Cc1cc(Cl)ccc1OCC(=O)O
inactive: Potency [1] | Potency [2] | outcome [3] | max response [4] 3.77% and -0.223% | activity change % (negative = inhibition) [5] 22.2% and -4.04% | activation [6] 0.725% and -1.61% | max response [7] 17.3% and -19.3%

COc1ccc2c(c1OC)C(=O)O[C@@H]2C1c2cc3c(cc2CCN1C)OCO3 (stereo partly drawn)
inactive: outcome [8]

C/C=C(\C)C(=O)O[C@H]1C[C@@H](OC(C)=O)[C@@]2(C(=O)OC)CO[C@H]3[C@@H](O)[C@@](C)([C@]45O[C@@]4(C)[C@H]4C[C@@H]5O[C@@H]5OC=C[C@@]54O)[C@H]4[C@]1(CO[C@]4(O)C(=O)OC)[C@@H]32
inactive: Potency [1] | Potency [2] | max response [4] 9.93% | activity change % (negative = inhibition) [5] 7.18% | activation [6] -0.999% | max response [7] -22.9%

CC(C)[C@]1(NC(=O)[C@@H]2C=C3c4cccc5[nH]cc(c45)C[C@H]3N(C)C2)O[C@@]2(O)C3CCCN3C(=O)[C@H](Cc3ccccc3)N2C1=O (stereo partly drawn)
inactive: outcome [8]

c1cc2c(cc1[C@H]1OC[C@@H]3[C@H]1CO[C@H]3c1ccc3c(c1)OCO3)OCO2
inactive: outcome [8]

COc1nc(C)nc(NC(=O)NS(=O)(=O)c2ccccc2CCC(F)(F)F)n1
inactive: Potency [1] | Potency [2] | outcome [3] | max response [4] -8.68% | activity change % (negative = inhibition) [5] 9.28% | activation [6] 0.656% | max response [7] 3.55%

CCOP(=S)(OCC)Oc1ncn(-c2ccccc2)n1
inactive: Potency [1] | Potency [2] | outcome [3] | max response [4] -7.83% | activity change % (negative = inhibition) [5] 4.61% | max response [7] -3.44%

CC1CCC2C(C)C(=O)OC3OC4(C)CCC1C32OO4 (stereo not drawn)
inactive: outcome [8]

CC1CC[C@@]2(OC1)O[C@@H]1[C@@H](O)[C@H]3C4CC[C@H]5C[C@@H](O[C@@H]6O[C@H](CO)[C@H](O[C@@H]7O[C@H](CO)[C@@H](O)[C@H](O[C@@H]8OC[C@@H](O)[C@H](O)[C@H]8O)[C@H]7O[C@@H]7O[C@H](CO)[C@@H](O)[C@H](O[C@@H]8O[C@H](CO)[C@@H](O)[C@H](O)[C@H]8O)[C@H]7O)[C@H](O)[C@H]6O)[C@H](O)C[C@]5(C)C4CC[C@]3(C)[C@H]1[C@@H]2C (stereo partly drawn)
inactive: outcome [8]

O=[As](O)(O)O
inactive: Potency [1] | Potency [2] | outcome [3] | max response [4] -6.13% | activity change % (negative = inhibition) [5] -13.2% | activation [6] -0.386% | max response [7] -8.77%

CN1Cc2c(ccc3c2OCO3)C2C(O)Cc3cc4c(cc3C21)OCO4 (stereo not drawn)
inactive: outcome [8]

COC(C)C(O)(C(=O)OC1=CCN2CC[C@H](O)[C@H]12)C(C)C (stereo partly drawn)
inactive: outcome [8]

C=CC(=O)NCO
inactive: Potency [1] | Potency [2] | outcome [3] | max response [4] 4.89% and 0.243% | activity change % (negative = inhibition) [5] 0.0569% | activation [6] 0.0723% and 1.42% | max response [7] -3.08% and -9.83%

CCOP(=O)(OCC)SCSC(C)(C)C
inactive: Potency [1] | Potency [2] | outcome [3] | max response [4] -1.69% | activity change % (negative = inhibition) [5] -1.18% | activation [6] -0.964%
